Reference: the supplement of paper PMC7411054
Counter-ions that a name gives are not always drawn.

Assays:
Assay in all cases: lowest phenotypically active concentration; higher = less potent
Settings in all cases: treatment time: 24 h
A549-ACTB-RAB5A = test system: A549-ACTB-RAB5A
Procedure, shortened: (§1)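 Live-cell features were measured per well and normalised to solvent control wells after fifteen gene-edited A549, HepG2 and WPMY1 reporter lines had been treated for 24 h at 0.3, 1, 3 or 9 µM in four wells each. A condition was deviating when ≥3 of 4 wells sat beyond the 95th percentile of control Euclidean distances. It was reproducible when the median replicate Pearson correlation exceeded the 95th percentile of non-replicates. Phenotypic activity demanded both.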

A549-GM130-SQSTM1 = test system: A549-GM130-SQSTM1
Procedure, shortened: as §1

A549-TUBA1B-RELA = test system: A549-TUBA1B-RELA
Procedure, shortened: as §1

HepG2-ACTB-RAB5A = test system: HepG2-ACTB-RAB5A
Procedure, shortened: as §1

A549-CANX-COX4 = test system: A549-CANX-COX4
Procedure, shortened: as §1

A549-TP53BP1-CLTA = test system: A549-TP53BP1-CLTA
Procedure, shortened: as §1

HepG2-TP53BP1-CLTA = test system: HepG2-TP53BP1-CLTA
Procedure, shortened: as §1

WPMY1-ACTB-RAB5A = test system: WPMY1-ACTB-RAB5A
Procedure, shortened: as §1

WPMY1-CANX-COX4 = test system: WPMY1-CANX-COX4
Procedure, shortened: as §1

WPMY1-TUBA1B-RELA = test system: WPMY1-TUBA1B-RELA
Procedure, shortened: as §1

Compound	lowest phenotypically active concentration (A549-ACTB-RAB5A) [µM]	lowest phenotypically active concentration (A549-GM130-SQSTM1) [µM]	lowest phenotypically active concentration (A549-TUBA1B-RELA) [µM]	lowest phenotypically active concentration (HepG2-ACTB-RAB5A) [µM]	lowest phenotypically active concentration (A549-CANX-COX4) [µM]	lowest phenotypically active concentration (A549-TP53BP1-CLTA) [µM]	lowest phenotypically active concentration (HepG2-TP53BP1-CLTA) [µM]	lowest phenotypically active concentration (WPMY1-ACTB-RAB5A) [µM]	lowest phenotypically active concentration (WPMY1-CANX-COX4) [µM]	lowest phenotypically active concentration (WPMY1-TUBA1B-RELA) [µM]
O=c1[nH]c2ccccc2n1C1CCN(CCCC(c2ccc(F)cc2)c2ccc(F)cc2)CC1 [pimozide]	9	9	3	3						
CCn1cnc2c(Nc3cccc(Cl)c3)nc(N[C@H]3CCCC[C@H]3N)nc21	1	1	1	1	3	1	1	3	1	1
CC[C@]12C=CCN3CC[C@]4(C(=C(C(=O)OC)C1)Nc1ccccc14)[C@@H]32 [Tabersonine dichlorhydrate]	9	9	9	9	9		9	9	9	9
COc1ccc(N(C(=O)Oc2c(C)cccc2C)c2ccnc(Nc3ccc(N4CCN(C)CC4)cc3)n2)c(OC)c1	1	1	1	≤ 0.3	3	3	1	1		
C[C@H](CCC(=O)O)C[C@H](C)C[C@H](C)C(=O)/C=C(\O)[C@H](C)C[C@H](C)C/C=C/[C@@H](C)[C@@H](O)[C@@H](C)[C@@H](O)C[C@@H]1CC[C@@](C)([C@H]2CC[C@@](C)([C@@H](C)O)O2)O1 [Ionomycin free acid]					9			3	9	
CN1CCC2=C[C@H](O)[C@H]3OC(=O)c4cc5c(cc4[C@H]3[C@@H]21)OCO5 [Hippeastrine hydrobromide]	9									
N#CC(C#N)=NNc1cccc(Cl)c1	9	9	9	9	9	9	9	9	9	3
C=C1[C@@H](C)[C@H]2[C@H](Cc3ccccc3)NC(=O)[C@]23OC(=O)C=C[C@H](O)CCC[C@@H](C)CC=C[C@H]3[C@@H]1O [Cytochalasin B]	≤ 0.3	1	1	1	1	3	3	1	1	3
C[C@@H]1O[C@@H](O[C@H]2C[C@@H](O)[C@]3(CO)[C@H]4[C@H](O)C[C@]5(C)[C@@H](C6=CC(=O)OC6)CC[C@]5(O)[C@@H]4CC[C@]3(O)C2)[C@H](O)[C@H](O)[C@H]1O [Strophantine octahydrate]	1	≤ 0.3	1	≤ 0.3	≤ 0.3	≤ 0.3	≤ 0.3	≤ 0.3	≤ 0.3	≤ 0.3
